# Source: PubChem
# Only a selection was taken, and hits are over-represented in it overall.
# ALOX12 inhib: blocks human 12-lipoxygenase activity; Potency, µM (titrated, usually from 57.1 µM), actives largely listed as inhibitors; AID 1452; P18054; 150,000 tested, 0.12% active; purified 12-hLO, xylenol orange hydroperoxide absorbance; also: nearly all actives have a fitted effect of over 55% in size
#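 Hydroperoxide output read as Fe(III)-xylenol orange absorbance, 573-to-405 nm ratio, after 30 min reaction with 40 uM arachidonic acid. Enzyme: 150 nM purified human 12hLO, 15 min compound preincubation; 25 mM Hepes pH 7.0, room temperature.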
# IMPase cell inh: membrane-permeable compound that blocks inositol monophosphatase. P97697. CHO-M1 cells, IP1 accumulation, HTRF TR-FRET ratio. inhibition (IP1 accumulation), % at 46.1 µM. 120,000 tested, under 10 active. AID 901; active = well fitted curve in the direction sought with a large enough effect in the signal ratio, not every such curve was filed as active; inconclusive = small, poorly fitted or top-dose-only effect, or a change in a side signal; inactive = no such curve, though single readings can be large or run the other way; the % refers to the signal ratio;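 also: cells stimulated with carbachol in lithium chloride buffer; higher means more IMPase inhibition seen as more IP1 and lower FRET ratio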
# Target sequence (P97697 whole entry, looked up): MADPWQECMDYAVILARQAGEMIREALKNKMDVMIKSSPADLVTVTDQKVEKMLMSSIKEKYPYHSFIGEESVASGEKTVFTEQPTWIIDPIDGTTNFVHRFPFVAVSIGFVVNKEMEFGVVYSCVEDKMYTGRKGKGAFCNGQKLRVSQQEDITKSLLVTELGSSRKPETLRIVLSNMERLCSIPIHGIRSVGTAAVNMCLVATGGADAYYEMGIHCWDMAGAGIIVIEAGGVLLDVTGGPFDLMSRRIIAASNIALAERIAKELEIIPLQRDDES
#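 Cellular IMPase inhibition is scored as a rise in cytosolic IP1, detected by competitive TR-FRET between d2-labelled IP1 and a europium anti-IP1 antibody. M1-expressing CHO cells were stimulated with carbachol for 30 min at 37C, with lithium (50 mM LiCl) present in the buffer.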
# IMPase Li inh: cell-permeable IMPase inhibitors with lithium potentiation. CHO-M1 cells, IP1 TR-FRET (IP-One), carbachol + lithium. 210,000 tested, 0.35% active. Potency, µM (highest dose often 59.4 µM), usual class: inhibitors;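 also: IP1 builds up when IMPase is blocked and the TR-FRET signal falls; nearly all actives have a fitted effect of over 50% in size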
#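 CHO-M1, 2000 cells/well, 16–30 h culture; cpd + low Li+, 30 min 37C; lysis with d2-IP1/Eu-anti-IP1 Ab, 10 min RT; TR-FRET 665/620 ratio and 620 channel; AC50 via Hill.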
# PNC assembly inh: perinucleolar compartment assembly inhibition; PC3M PTB-GFP, PNC prevalence imaging, 16 h; active compounds read low; 140,000 tested, 3.1% active; activity change (PNC), negative = inhibition, % at 10 µM;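 active = readout at or below -70, meaning at least 70% loss of cells showing the perinucleolar compartment, a nuclear body marking cancer cells; inconclusive = readout between -30 and a set limit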
#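 PC3M cells stably expressing PTB-GFP, 750–1000 cells/well, treated 16 h at 37 °C with compound (23 nl of library stock), in duplicate. After paraformaldehyde fixation and Hoechst stain, imaged at 20x; PNC prevalence scored by image analysis.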
# ALOX15B inhib: 15-hLO-2 (ALOX15B) enzyme inhibition | O15296 | purified 15hLO-2, xylenol orange hydroperoxide absorbance | Potency, µM (titrated, usually from 57.1 µM), most hits filed as inhibitors | 110,000 tested, 0.56% active; also: nearly all actives have a fitted effect of over 60% in size
#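 Purified human 15hLO-2 (50 nM final) preincubated with compounds 15 min at room temperature in 25 mM Hepes pH 7.5, 0.01% Triton X-100, then 45 uM arachidonic acid added for 90 min; hydroperoxide detected via ferrous/xylenol orange, 573/405 nm absorbance ratio.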
# Hits are given with their value; 0 = inactive; ? = inconclusive; - = no result shown; [ ] = dose if it differs, or a comment. Unless noted, calls follow the shape of the dose curve; as a rule, active = well fitted curve in the direction sought with a large enough effect; inconclusive = small, poorly fitted or top-dose-only effect, or another doubt; inactive = no such curve, though single readings can be large; an effect the other way counts as inactive or inconclusive.
SMILES,ALOX12 inhib,IMPase cell inh,IMPase Li inh,PNC assembly inh,ALOX15B inhib
Nc1cnn([C@@H]2O[C@H](CO)[C@@H](O)[C@H]2O)c(=O)n1,0,-,0,-,0
CNc1ccccc(-c2ccc3cc4c(cc3n2)OCO4)c1=O,0,-,0,-109,-
CCc1nnc(NC(=O)CSc2nnc3ncccn23)s1,0,0[1.84 µM],0,-81.8,0[11.4 µM]
CC(=O)OC(C)C,0,-,0,-,0
O=C(O)[C@@H](O)[C@@H](O)[C@@H](O)[C@@H](O)c1nc2ccccc2s1,0[11.4 µM],-,0,-,0[11.4 µM]
CC(=O)c1sc(NC(=O)c2ccc(Cn3cc(Br)cn3)o2)nc1C,0,0,0,0,0
CC(NC(=O)CCN1C(=O)c2ccccc2C1=O)c1ccc2c(c1)CCCC2 (stereo not given),0,-,0,-113,-
CCOc1cc(C(=O)Nc2ccc3oc(-c4ccc(CC)cc4)nc3c2)cc(OCC)c1OCC,-,0,-,-,-
Cn1c(=O)c2c(nc(CN3CCC(C(N)=O)CC3)n2CCCc2ccccc2)n(C)c1=O,0,0,0,?,0
COc1ccc(-c2cn3c(C)c(C(=O)Nc4cc(NC(C)=O)ccc4OC)sc3n2)cc1,0,?,4.5µM,0,-
COc1ccc(N2C(=O)CC(N3CCN(c4ccccc4F)CC3)C2=O)cc1 (stereo not given),0,0,0,-97,0
COc1cc2c(C(=O)NCc3ccc4c(c3)OCO4)cn(CC(C)C)c(=O)c2cc1OC,0,0,0,-113,0
COc1ccc(C(=O)c2oc3ccccc3c2NC(=O)COc2ccccc2)cc1,-,0,-,-,-
O=C(CSc1nnc(NC(=O)Cc2ccccc2)s1)NCC1CCCO1 (stereo not given),-,-,0,-,-
CCOc1ccc(C(=O)Nc2c(C(N)=O)oc3ccccc23)cc1,0,0,0,-118.9,-
COCc1cc(C)nc2sc(C(=O)N3CCCC3)c(N)c12,0,0,0,-117,0
COCCNC(=O)COC(=O)C1=Cc2ccccc2OC1,-,-,0,-,-
CCOC(=O)c1[nH]c(C)c(C(=O)N2CCN(C(=O)c3ccco3)CC2)c1C,0,0,0,-100,-
CCOC(=O)c1c(C)[nH]sc1=S,0,?,14.1µM,0,?
CCc1nc(Nc2ccc(OC)c(OC)c2)c2nnn(Cc3ccccc3Cl)c2n1,0,0,0,-118.9,-
O=C(C1CCCO1)N1CCN(Cc2nc3ccccc3c(=O)[nH]2)CC1 (stereo not given),0,0,0,-135,0
Cc1c(C(=O)OC2CCC(C)CC2)[nH]c2c1C(=O)CC(c1ccc(N(C)C)cc1)C2 (stereo not given),-,0,-,-,-
COc1ccc(C2=NN3C(=O)c4c(ccc(OC)c4OC)C3C2)cc1 (stereo not given),0,0[1.84 µM],0,0,0[11.4 µM]
O=C(NCC1CCCO1)c1csc2c1CCCC2 (stereo not given),0,0,0,0,0
COc1ccc(-n2ncc3c(SCC(=O)N4CCN(c5ccccc5OC)CC4)ncnc32)cc1,0,0,0,-118.9,-
SMILES,ALOX12 inhib,IMPase cell inh,IMPase Li inh,PNC assembly inh,ALOX15B inhib
O=C(CSc1nnc(Cn2c(=O)sc3ccccc32)n1-c1ccccc1)NCC1CCCO1 (stereo not given),0,0,0,-108,0
Cc1ccccc1N(CC(=O)NC1CCCC1)C(=O)C1(C)CC(=O)N=C2C=CC=CN21 (stereo not given),0,-,0,-116,-
COc1nc(C)nc2c1sc(=S)n2C,0,0,22µM,0,0
Cc1ccc(C)c([C@@H]2NC(=O)c3ccccc3N2)c1,0[11.4 µM],-,0,-,0[11.4 µM]
CC1=CC(C)(C)Nc2ccc(OS(=O)(=O)c3ccc(C)cc3)cc21,0,0,0,0,0
O=C(NCCN1CCOCC1)c1ccc(-n2c(=O)c(=O)[nH]c3ccccc32)cc1,0,-,-,-,-
COc1ccc(C(=O)C(OC(=O)c2ccccc2)c2ccccc2)cc1 (stereo not given),0,0,0,0,0
Cc1ccccc1CN1CCNC(=O)C1CC(=O)O (stereo not given),0,0,0,-84,0
COc1ccc(-c2oc3ncn4nc(COc5ccccc5C)nc4c3c2-c2ccc(OC)cc2)cc1,-,0,-,-,-
Cc1cc(/C=N/NC(=O)Cn2c3ccccc3c(=O)c3ccccc32)c(C)n1-c1ccccc1,0,0,0,0,4µM
CC(=O)Nc1ccc(S(=O)(=O)Oc2ccc3c(c2)C(C)=CC(C)(C)N3)cc1,0,-,0,-109,-
